Laboratory results published in paper PMC7826789 (International Journal of Molecular Sciences, 2021).

How the values were obtained:
Conditions in all cases: Compound Concentration (nM):1000
FGFR3 = tested on: FGFR3
FGFR4 = tested on: FGFR4
FGR = tested on: FGR
FLT1 = tested on: FLT1
FLT3(D835H) = tested on: FLT3(D835H)
FLT3(D835V) = tested on: FLT3(D835V)
FLT3(D835Y) = tested on: FLT3(D835Y)
FLT3(ITD) = tested on: FLT3(ITD)
FLT3(ITD,D835V) = tested on: FLT3(ITD,D835V)
FLT3(ITD,F691L) = tested on: FLT3(ITD,F691L)
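Note: KINOMEscan scanMAX binding as percent activity remaining versus control; lower means stronger binding.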

Row | SMILES | Percent Control (FGFR3) | Percent Control (FGFR4) | Percent Control (FGR) | Percent Control (FLT1) | Percent Control (FLT3(D835H)) | Percent Control (FLT3(D835V)) | Percent Control (FLT3(D835Y)) | Percent Control (FLT3(ITD)) | Percent Control (FLT3(ITD,D835V)) | Percent Control (FLT3(ITD,F691L))
1 | COc1cccc(-c2c[nH]c3c(N/N=C/c4ccncc4)ncnc23)c1 [GW814408X] | 100% | 100% | 43% | 83% | 27% | 7.5% | 16% | 21% | 3.9% | 43%
2 | C/C(Nc1ccc(S(N)(=O)=O)cc1)=C1/C(=O)Nc2ccccc21 [GW335962X] | 97% | 100% | 78% | 100% | 87% | 0.3% | 76% | 100% | 0.8% | 3%
3 | C[C@@H](Oc1cc(-n2cnc3ccc(OC4CCN(C)CC4)cc32)sc1C(N)=O)c1ccccc1Cl [GSK579289A] | 86% | 79% | 91% | 75% | 9.4% | 0% | 38% | 38% | 15% | 8.2%
4 | Cc1cc(O)cc(C)c1/C=C/c1cncc(C(N)=O)c1 [GW435821X] | 100% | 100% | 64% | 100% | 77% | 31% | 75% | 100% | 100% | 100%
5 | NS(=O)(=O)c1ccc(N/N=C2\C(=O)Nc3ccc(Cl)cc32)cc1 [GW280670X] | 100% | 100% | 100% | 100% | 83% | 31% | 100% | 59% | 60% | 36%
6 | Cl.O=C(Nc1ccc(Oc2ccc3[nH]c(NC(=O)c4ccccc4)nc3c2)cc1)Nc1cc(C(F)(F)F)ccc1F [GW709042A] | 100% | 100% | 82% | 5.1% | 2.8% | 28% | 14% | 3.7% | 95% | 56%
7 | Cl.O=C(O[C@H]1CN[C@H](C#Cc2cc3ncnc(Nc4ccc5c(cnn5Cc5ccccc5)c4)c3s2)C1)N1CCOCC1 [GSK200398A] | 100% | 89% | 96% | 99% | 96% | 87% | 89% | 98% | 88% | 92%
8 | Cl.O=S1CCN(Cc2ccc(-c3ccc4ncnc(Nc5ccc(OCc6ccccc6)c(F)c5)c4c3)o2)CC1 [GW576924A] | 100% | 100% | 100% | 100% | 100% | 99% | 83% | 100% | 100% | 100%
9 | Cl.O=C(Nc1ccc(Oc2ccc3[nH]c(NC(=O)c4ccco4)nc3c2)cc1)Nc1cc(C(F)(F)F)ccc1F [GW683134A] | 84% | 100% | 91% | 3.2% | 0.4% | 13% | 9.8% | 3.7% | 96% | 39%
10 | Nc1ncnc2occ(-c3ccc(NC(=O)Nc4cc(C(F)(F)F)ccc4F)cc3)c12 [GW770249X] | 77% | 69% | 100% | 2.9% | 0.9% | 4.1% | 11% | 2.9% | 52% | 27%
11 | COc1ccc2[nH]c3c4[nH]c5ccc(OC)cc5c4c4c(c3c2c1)C(=O)NC4=O [GW296115X] | 93% | 85% | 68% | 79% | 12% | 4% | 16% | 2.1% | 0% | 3.6%
12 | COc1cc(/C=N/Nc2ncnc3[nH]ncc23)ccc1O [GW578748X] | 100% | 100% | 63% | 89% | 25% | 0.2% | 25% | 43% | 4.5% | 11%
13 | CC1=C(C(=O)Nc2ccc3[nH]ncc3c2)C(c2ccc3ccccc3c2)CC(=O)N1 (stereo not drawn) [GSK270822A] | 73% | 58% | 76% | 89% | 94% | 65% | 78% | 100% | 73% | 79%
14 | COc1cccc(-n2ncc3c(N/N=C/c4ccncc4)ncnc32)c1 [GW784752X] | 100% | 100% | 72% | 100% | 22% | 4% | 48% | 67% | 10% | 55%
15 | NS(=O)(=O)c1ccc(N/N=C2\C(=O)Nc3ccc(-c4cnco4)cc32)cc1 [GW276655] | 100% | 82% | 79% | 80% | 43% | 2.2% | 45% | 44% | 4.3% | 18%
16 | CCS(=O)(=O)c1ccc(OC)c(Nc2ncc(-c3cccc(F)c3)o2)c1 [GW621970X] | 11% | 87% | 24% | 45% | 0.6% | 0% | 39% | 5.8% | 0% | 25%
17 | COc1ccc(COc2ccc(Cc3cnc(N)nc3N)cc2OC)cc1 [GW632580X] | 95% | 98% | 81% | 98% | 100% | 100% | 81% | 87% | 100% | 99%
18 | NS(=O)(=O)c1ccc(N/N=C2\C(=O)Nc3ccc(C(=O)NCCc4c[nH]cn4)cc32)cc1 [GW300660X] | 100% | 100% | 100% | 100% | 52% | 0.8% | 62% | 80% | 1.8% | 4.1%
19 | NS(=O)(=O)c1ccc(Nc2ncc(-c3ccccc3)o2)cc1 [GW572399X] | 100% | 100% | 98% | 100% | 70% | 8.5% | 80% | 53% | 29% | 42%
20 | COc1ccc2c(-c3ccnc(Nc4cccc(OC(F)(F)F)c4)n3)cnn2n1 [GW810372X] | 100% | 100% | 96% | 73% | 0% | 46% | 55% | 49% | 65% | 89%
21 | CCc1ccc(Oc2nccc(-c3c(-c4ccc(F)cc4)ncn3C3CCNCC3)n2)cc1 [SB-242719] | 100% | 91% | 87% | 100% | 88% | 100% | 100% | 99% | 89% | 93%
22 | O=C(Nc1n[nH]c2nc(-c3ccc(O)cc3)c(Br)cc12)C1CC1 [SB-725317] | 100% | 100% | 100% | 89% | 29% | 2.9% | 33% | 68% | 35% | 37%
23 | CC1=C(C(=O)Nc2ccc3[nH]ncc3c2)C(c2ccc(Cl)c(Cl)c2)CC(=O)N1 (stereo not drawn) [GSK299115A] | 84% | 57% | 86% | 100% | 100% | 75% | 87% | 100% | 80% | 94%
24 | O=C1Nc2ccc(C(=O)c3ccco3)cc2C1=Cc1cc(Cl)c(O)c(Cl)c1 [GW406108X] | 78% | 100% | 81% | 57% | 18% | 2.2% | 15% | 47% | 12% | 29%
25 | COc1ccccc1-c1cc(/C=C2\C(=O)Nc3ncc(Br)cc32)cc(Br)c1O [GW442130X] | 100% | 100% | 100% | 100% | 86% | 73% | 40% | 100% | 92% | 100%
26 | COc1ccc2cc(-c3c(-c4ccncc4)nc(-c4ccc(S(C)(=O)=O)cc4C)n3C)ccc2c1 [SB-633825] | 76% | 85% | 63% | 100% | 79% | 74% | 99% | 100% | 80% | 81%
27 | COc1cc2ncn(-c3cc(O[C@H](C)c4ccccc4Cl)c(C(N)=O)s3)c2cc1OC [GSK237701A] | 57% | 100% | 67% | 69% | 11% | 0% | 28% | 33% | 5.9% | 21%
28 | Cl.c1ccc(Cc2nc3ccc(Nc4ncnc5ccccc45)cc3[nH]2)cc1 [GR269666A] | 100% | 100% | 100% | 100% | 100% | 83% | 97% | 100% | 100% | 100%
29 | CCS(=O)(=O)c1ccc(OC)c(Nc2ncc(-c3cccc(OC)c3)o2)c1 [GW580509X] | 44% | 100% | 41% | 54% | 0.5% | 0% | 42% | 8.2% | 0% | 30%
30 | COc1cc(C)c(N(C)C(=O)CN(C)C)cc1Nc1nc(Nc2cccc(F)c2C(N)=O)c2cc[nH]c2n1 [GSK2219385] | 78% | 96% | 100% | 96% | 85% | 76% | 91% | 82% | 88% | 100%
